Among the data in PubChem BioAssay AID1662 (Broad Institute, 2009) are inhibition values, retold here.

The whole screen tested about 300,000 compounds, of which about 4,000 (1.3%) were called active. The sample holds actives, similar compounds and a random draw of the others, so the mix is not that of the screen. Values without a mark were called inactive.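 Rule for the calls: active = mean replicate score, as percent of positive control median, at least 50; inconclusive = mean below 50 but one replicate at or above 50; inactive = mean and every replicate below 50.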

Usually inhibition stands for the relative decrease from the control value, in per cent.

This test can be described thus: S. pyogenes SKKanGAS growth inhibitors in kanamycin, primary screen, streptokinase expression inhibitor project, SKKanGAS strain, BacTiter-Glo luminescence (AID 1662).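 Note: strain carries kanamycin resistance gene driven by streptokinase promoter and grows in 40 µg/ml kanamycin; loss of luminescence reflects streptokinase promoter inhibition or plain growth inhibition; 0% = median of DMSO wells and 100% = positive control at its reference dose.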 Conditions: 6 h, at 7.5 µM, stronger effect = higher value.
Consider `O=C(NCc1ccccc1)C(c1ccco1)N(C(=O)c1csnn1)c1ccccc1F` (configuration not stated), for which the inhibition is 1.53%.

`Cc1noc(C)c1CSCC(=O)Nc1ccc(Br)cc1Cl`: the inhibition is 32.2%.

With `COc1ccccc1C(C)NC(=O)Cc1ccsc1` (configuration not stated), the inhibition was 5.44%.

For the compound `COCCN(CCOC)C(=S)Nc1ccccc1Cl`, the inhibition is -4.57%.

As to `O=C(C[n+]1ccccc1)N/N=C/c1ccc(O)cc1`, the inhibition was -9.65%.

As to `O=C(/C=C/c1ccco1)Nc1cccc(-c2nc3ccccc3[nH]2)c1`, the inhibition is 16.2%.

Regarding `COc1ccc(S(=O)(=O)NCc2cccnc2)cc1NC(=O)c1ccc(C)cc1`, the inhibition is -12.6%.

For `Cc1nc(NC(=O)c2ccc3c(c2)OCCO3)ccc1Br`, the inhibition was -9.44%.

In the case of `CCn1ccnc1CNC(=O)CC1C(=O)NCCN1CCCc1ccccc1` (configuration not stated), the inhibition is -0.266%.

For `CCO[C@@H]1OC(C(N)=O)=C[C@H](c2ccc(Br)cc2)[C@H]1CCCO`, the inhibition was 0.82%.

Take `COc1ccc(-c2nn(-c3ccccc3)cc2/C=N/Nc2ccccn2)cc1OC`: the inhibition is 16.9%.

As for `CC1(C)SC2C(NC(=O)COc3ccccc3)C(=O)N2C1C(=O)O` (configuration not stated), the inhibition is 102% (active).

In the case of `COCCCNC(=O)C1CC(=O)N(CCc2ccc(F)cc2)C1` (configuration not stated), the inhibition was 1.79%.

On to `CCCCn1c(SCC(=O)NCC2CCCO2)nc2ccc(N3CCOCC3)cc2c1=O` (configuration not stated), for which the inhibition is 2.53%.

Turning to `Cc1ccccc1NC(=O)CSc1nc2ccc(Nc3nc(N4CCOCC4)nc(N4CCOCC4)n3)cc2s1`, the inhibition is 15.9%.

With `Cc1cc(C)c2nc(-c3cccnc3)cc(C(=O)Nc3ccc(S(=O)(=O)Nc4onc(C)c4C)cc3)c2c1`, the inhibition is 64.7% (active).

Regarding `CCC(=O)c1ccc(OCC(=O)Nc2ccc3nc(C)sc3c2)cc1`, the inhibition was -10.4%.

As for `Cn1cccc1C(C#N)c1ccccc1C#N` (configuration not stated), the inhibition is 0.367%.

As to `CC(C)CC1(C(=O)NCc2ccccn2)C=CCN1C(=O)c1ccccc1` (configuration not stated), the inhibition was -5.95%.

In the case of `CC[N+]1(CC)CC2=Cc3ccccc3CC2C1` (configuration not stated), the inhibition is 5.88%.

In the case of `CC(=O)NC(=S)NNC(=O)c1ccc(Br)cc1`, the inhibition was 79% (active).

For `O=S(=O)(NC1CCCCC1N1CCCCC1)c1ccc(Cl)cc1` (configuration not stated), the inhibition was 1.78%.

As to `O=c1c([N+](=O)[O-])cc(C(F)(F)F)cn1Cc1cccc(Cl)c1`, the inhibition is -8.03%.

Regarding `O=[N+]([O-])c1ccc(N(CCO)Cc2ccccc2)c([N+](=O)[O-])c1`, the inhibition was 4.42%.

As for `CCOC(=O)C(C)n1cnc2sc(C)c(C)c2c1=O` (configuration not stated), the inhibition was 2.1%.

Regarding `Cc1ccccc1Nc1c([N+](=O)[O-])ccc2nonc12`, the inhibition is 4.67%.

Turning to `Cc1cc(-c2ccc(C)c(S(=O)(=O)NC(C)Cc3ccco3)c2)on1` (configuration not stated), the inhibition was 2.44%.

As for `CCOC(=O)N/N=C/c1cn(Cc2ccccc2Cl)c2ccccc12`, the inhibition is 6.39%.

In the case of `COC(=O)C1(C)NC(c2ccc(C)cc2)C2C(=O)N(c3ccc(F)cc3)C(=O)C21` (configuration not stated), the inhibition is 0.707%.

In the case of `CCOC(=O)c1nnn(CC(=O)Nc2cccc(F)c2)c1C(=O)OCC`, the inhibition was -0.0535%.

On to `CN(C)CCn1c2c(c(SCC(=O)NCc3ccccc3)nc1=O)CCC2`, for which the inhibition was -2.81%.

Take `Cc1ccccc1NC(=S)NNC(=O)c1cccc(Br)c1`: the inhibition was -4.92%.

Regarding `CCCCC(=O)NNC(=S)NC(=O)C(c1ccccc1)c1ccccc1`, the inhibition is 85.9% (active).

With `Cn1c(=O)oc2cc(S(=O)(=O)NCCC(=O)NCc3ccccc3Cl)ccc21`, the inhibition is 2.05%.

For `NC(=O)c1ccc(NC(=O)COC(=O)c2c3c(nc4ccccc24)/C(=C\c2ccc4c(c2)OCO4)CCC3)cc1`, the inhibition was 64% (active).

Consider `CCCCCN(C(=O)CCC(=O)OCCOc1ccc(OC)cc1)c1c(N)n(CCCC)c(=O)[nH]c1=O`, for which the inhibition is -3.52%.

In the case of `O=C(N/N=C/c1cc(Cl)cc([N+](=O)[O-])c1O)C(O)(c1ccccc1)c1ccccc1`, the inhibition is 94.7% (active).

Take `Cc1ccc(-c2csc(N3CCN(c4cc5c(cc4Cl)nc(-c4ccncc4)n5CCOCCO)CC3)n2)cc1`: the inhibition was 47.5%.

Regarding `Cc1ccc(S(=O)(=O)N2CC(C)N(S(C)(=O)=O)C2)cc1` (configuration not stated), the inhibition was -4.98%.

Take `COC(=O)C1=C(C)NC2=C(C(=O)c3ccccc32)C1c1ccc(-c2ccc(C(=O)O)cc2)o1` (configuration not stated): the inhibition was 60.6% (active).

Regarding `c1ccc(-c2oc3ncnc(N4CCOCC4)c3c2-c2ccccc2)cc1`, the inhibition was -2.29%.

As for `CCOC(=O)c1cnc(-n2nc(C)cc2C)nc1Nc1cccc(C(C)=O)c1`, the inhibition was 35%.

On to `COc1ccc(C2/C(=C(/O)c3ccc4c(c3)CC(C)O4)C(=O)C(=O)N2Cc2ccncc2)cc1` (configuration not stated), for which the inhibition is 1.18%.

As to `OC(COc1cccc2ccccc12)CN1CCN(c2ccccn2)CC1` (configuration not stated), the inhibition is 13.1%.

With `CCN1CCN(C(c2cccnc2)c2cc(Cl)c3cccnc3c2O)CC1` (configuration not stated), the inhibition was 28.1%.

With `COc1ccc(CCNC(=O)C(=O)NCC2OCCN2S(=O)(=O)c2cccs2)cc1OC` (configuration not stated), the inhibition was -1.24%.

In the case of `CC1(C)C=C2[C@H]3CC[C@@H]4[C@@]5(C)CCC(=O)C(C)(C)[C@@H]5CC[C@@]4(C)[C@]3(C)CC[C@@]2(C(=O)O)CC1`, the inhibition was 96.7% (active).

As to `COc1ccccc1Oc1nc(-c2cccnc2)nc2ccccc12`, the inhibition was 5.74%.

In the case of `CCOC(=O)c1oc2ccccc2c1NC(=O)c1cccs1`, the inhibition is -5.47%.

As to `O=C(CCCCCn1c(=S)[nH]c2cc3c(cc2c1=O)OCO3)N1CCN(c2ccc(F)cc2)CC1`, the inhibition is 4.31%.

`Cc1[nH]n(-c2ccccc2)c(=O)c1CCOC(=O)c1ccc(C(F)(F)F)cc1`: the inhibition was 3.86%.

For the compound `O=[N+]([O-])c1ccc(O)c(/C=N/Nc2ccccc2[N+](=O)[O-])c1`, the inhibition was 17.8%.

For `CCC(=C/c1sc2ccc3ccccc3c2[n+]1C)/C=C1\Sc2ccc3ccccc3c2N1C`, the inhibition is 69.5% (active).

Regarding `O=C(Nc1ccc(Cl)c(Cl)c1)N1CC=C(c2ccccc2)CC1`, the inhibition is 58.4% (active).

With `O=C(CNC(=O)c1ccc(Br)o1)Nc1ccccc1`, the inhibition is -5.14%.

As for `COc1cccc(NC(=O)CSc2nnc(Cc3ccc(OC)c(OC)c3)o2)c1`, the inhibition is -5.07%.

Consider `O=C(CSc1nc2ccccc2c(=O)[nH]1)Nc1nc(-c2ccc(Br)cc2)cs1`, for which the inhibition is 4.78%.

Take `CSc1nc2ccc(NC(=O)c3c(F)cccc3F)cc2s1`: the inhibition was -1.79%.

`COc1ccc(Cl)cc1C(=O)NNC(=S)NC(=O)/C=C/c1ccco1`: the inhibition was 80.2% (active).

Take `Cc1nn(-c2ccccc2)c2sc(C(=O)N(Cc3ccco3)C(C)C(=O)NC(C)(C)C)cc12` (configuration not stated): the inhibition is 6.98%.

With `COc1ccc(Sc2nc(-c3ccccc3)ncc2OC)cc1`, the inhibition is 0.835%.

Turning to `CC(=O)Nc1nc2ccccc2n1Cc1ccc(C)cc1`, the inhibition was 24.3%.

For `O=C(Nc1ccc2ccccc2c1)/C(=C/c1cccc(Br)c1)NC(=O)c1ccco1`, the inhibition is 14.5%.

Take `CC(C)(C)c1cc(C(=O)N/N=C/c2ccc([N+](=O)[O-])s2)n[nH]1`: the inhibition is 51.8% (active).

With `COCCSc1nnc(NC(=O)CCS(=O)(=O)Cc2ccccc2)s1`, the inhibition was -1.08%.

For `Cc1cc(C)c(C2C3=C(Nc4c2c(C)nn4-c2ccccn2)c2ccccc2C3=O)c(C)c1` (configuration not stated), the inhibition was 57.1% (active).

For the compound `CCCC(=O)NC(Nc1ccccc1OC)C(Cl)(Cl)Cl` (configuration not stated), the inhibition was 1.6%.

As for `O=C(Nc1ccccc1F)c1ccc2c(c1)OCO2`, the inhibition was 2.8%.

In the case of `Cc1cc2c(c(=O)n1C)C(C(C)C)C(C#N)=C(N)O2` (configuration not stated), the inhibition is -0.711%.

For the compound `CNC(=O)c1[nH]cnc1C(=O)N[C@@H](CC(C)C)C(=O)OC(C)(C)C`, the inhibition was -5.44%.

Take `Cc1cc(C(F)(F)F)nn1-c1nc(-c2ccco2)cc(C(F)(F)F)n1`: the inhibition is 7.56%.

With `COCCCNC(=O)CSc1nc2ccc(N3CCOCC3)cc2c(=O)n1CCc1ccccc1`, the inhibition is 34.6%.
